In PubChem BioAssay AID1159580 (chemical genetic matrix, 2015):
Several values for one entry are separate records, joined by “and”; a condition that tells them apart may be missing. Equal entries are not always repeated. Screen size: about 5,500 compounds; about 2,000 (36%) were called active. About 18% were inconclusive and are not listed. Rule as the data show it: active = normalized growth mostly below about 0.91 (no sharp cut-off); inconclusive = no clear call, values can overlap the other calls; inactive = mostly above about 0.92. This is one part of the list.

Test: chemical genetic growth profiling, strain panel (AID 1159580);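 also: tested at 20 µM; growth read once vehicle control cultures reached saturation at 30 °C; 1 = growth at the plate median or of vehicle wells; lower values mean less growth of the strain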
Settings: growth OD

Measured: normalized growth

NC(=O)CN1CCCC1=O
inactive: S. cerevisiae deletion strains, locus YKL009W, strain mrt4, stronger effect = lower value 1.01 | S. cerevisiae deletion strains, locus YKL068W, stronger effect = lower value 1 | S. cerevisiae deletion strains, locus YKL085W, strain MDH1 (second series), stronger effect = lower value 1.02 | S. cerevisiae deletion strains, locus YKL085W, strain MDH1, stronger effect = lower value 1.02 | S. cerevisiae deletion strains, locus YKL160W, strain elf1, stronger effect = lower value 0.967 | S. cerevisiae deletion strains, locus YKL190W, strain CNB1, stronger effect = lower value 1 | S. cerevisiae deletion strains, locus YKR001C, strain vps1, stronger effect = lower value 1.01 | S. cerevisiae deletion strains, locus YKR026C, strain gcn3, stronger effect = lower value 0.992 | S. cerevisiae deletion strains, locus YKR091W, strain srl3, stronger effect = lower value 0.995 | S. cerevisiae deletion strains, locus YLL001W, strain dnm1, stronger effect = lower value 0.958 | S. cerevisiae deletion strains, locus YLL026W, stronger effect = lower value 0.999 | S. cerevisiae deletion strains, locus YLL041C, strain sdh2, stronger effect = lower value 0.992 | S. cerevisiae deletion strains, locus YLR027C, strain aat2, stronger effect = lower value 0.999 | S. cerevisiae deletion strains, locus YLR039C, strain RIC1, stronger effect = lower value 1.01 | S. cerevisiae deletion strains, locus YLR058C, strain SHM2, stronger effect = lower value 1.01 | S. cerevisiae deletion strains, locus YLR102C, strain apc9, stronger effect = lower value 1.01 | S. cerevisiae deletion strains, locus YLR113W, strain HOG1, stronger effect = lower value 0.954 | S. cerevisiae deletion strains, locus YLR221C, strain rsa3, stronger effect = lower value 0.989 | S. cerevisiae deletion strains, locus YLR258W, strain gsy2, stronger effect = lower value 0.99 | S. cerevisiae deletion strains, locus YLR262C, strain YPT6 (second series), stronger effect = lower value 0.987 | S. cerevisiae deletion strains, locus YLR262C, strain YPT6, stronger effect = lower value 1.02 | S. cerevisiae deletion strains, locus YLR268W, strain sec22, stronger effect = lower value 1.01 | S. cerevisiae deletion strains, locus YLR320W, strain mms22, stronger effect = lower value 0.958 | S. cerevisiae deletion strains, locus YLR330W, strain CHS5, stronger effect = lower value 0.996 | S. cerevisiae deletion strains, locus YLR342W, strain FKS1 (second series), stronger effect = lower value 1.02 | S. cerevisiae deletion strains, locus YLR342W, strain FKS1, stronger effect = lower value 0.98 | S. cerevisiae deletion strains, locus YLR357W, strain rsc2, stronger effect = lower value 0.977 | S. cerevisiae deletion strains, locus YLR370C, strain arc18, stronger effect = lower value 0.99 | S. cerevisiae deletion strains, locus YLR371W, strain rom2, stronger effect = lower value 1.01 | S. cerevisiae deletion strains, locus YLR384C, strain iki3, stronger effect = lower value 0.977 | S. cerevisiae deletion strains, locus YLR418C, strain cdc73, stronger effect = lower value 1.01 | S. cerevisiae deletion strains, locus YML016C, strain PPZ1, stronger effect = lower value 0.999 | S. cerevisiae deletion strains, locus YML032C, strain rad52, stronger effect = lower value 1.01 | S. cerevisiae deletion strains, locus YML120C, strain ndi1, stronger effect = lower value 0.983 | S. cerevisiae deletion strains, locus YML124C, strain tub3, stronger effect = lower value 1.01 | S. cerevisiae deletion strains, locus YMR058W, strain fet3, stronger effect = lower value 0.988 | S. cerevisiae deletion strains, locus YMR078C, strain ctf18, stronger effect = lower value 1 | S. cerevisiae deletion strains, locus YMR125W, strain sto1, stronger effect = lower value 0.996 | S. cerevisiae deletion strains, locus YMR129W, stronger effect = lower value 1 | S. cerevisiae deletion strains, locus YMR205C, strain PFK2, stronger effect = lower value 0.973 | S. cerevisiae deletion strains, locus YMR223W, strain ubp8, stronger effect = lower value 1.01 | S. cerevisiae deletion strains, locus YMR231W, strain pep5, stronger effect = lower value 0.997 | S. cerevisiae deletion strains, locus YMR263W, strain SAP30, stronger effect = lower value 0.993 | S. cerevisiae deletion strains, locus YMR307W, strain GAS1, stronger effect = lower value 1.06 | S. cerevisiae deletion strains, locus YNL067W, strain RPL9B, stronger effect = lower value 1.01 | S. cerevisiae deletion strains, locus YNL071W, strain lat1, stronger effect = lower value 0.991 | S. cerevisiae deletion strains, locus YNL128W, strain TEP1, stronger effect = lower value 1.05 | S. cerevisiae deletion strains, locus YNL153C, strain GIM3, stronger effect = lower value 0.979 and 1.17 | S. cerevisiae deletion strains, locus YNL175C, strain NOP13, stronger effect = lower value 0.997 | S. cerevisiae deletion strains, locus YNL183C, strain NPR1, stronger effect = lower value 0.915 | S. cerevisiae deletion strains, locus YNL197C, strain WHI3, stronger effect = lower value 1.01 | S. cerevisiae deletion strains, locus YNL209W, strain ssb2, stronger effect = lower value 0.998 | S. cerevisiae deletion strains, locus YNL224C, strain SQS1, stronger effect = lower value 0.995 | S. cerevisiae deletion strains, locus YNL233W, strain BNI4, stronger effect = lower value 0.985 | S. cerevisiae deletion strains, locus YNL248C, strain rpa49, stronger effect = lower value 0.982 | S. cerevisiae deletion strains, locus YNL250W, strain rad50, stronger effect = lower value 1 | S. cerevisiae deletion strains, locus YNL271C, strain bni1, stronger effect = lower value 1.01 | S. cerevisiae deletion strains, locus YNL298W, strain CLA4, stronger effect = lower value 1.03 | S. cerevisiae deletion strains, locus YNL307C, strain MCK1, stronger effect = lower value 1.03 | S. cerevisiae deletion strains, locus YNL322C, strain KRE1 (second series), stronger effect = lower value 0.992 | S. cerevisiae deletion strains, locus YNL322C, strain KRE1, stronger effect = lower value 1 | S. cerevisiae deletion strains, locus YNR049C, strain mso1, stronger effect = lower value 0.99 | S. cerevisiae deletion strains, locus YNR052C, strain pop2, stronger effect = lower value 1.01 | S. cerevisiae deletion strains, locus YOL006C, strain TOP1, stronger effect = lower value 1.04 | S. cerevisiae deletion strains, locus YOL012C, strain htz1 0.826 | S. cerevisiae deletion strains, locus YOL147C, strain pex11, stronger effect = lower value 1.01 | S. cerevisiae deletion strains, locus YOR001W, strain rrp6, stronger effect = lower value 1.01 | S. cerevisiae deletion strains, locus YOR061W, strain CKA2, stronger effect = lower value 1.01 | S. cerevisiae deletion strains, locus YOR069W, strain VPS5, stronger effect = lower value 1.01 | S. cerevisiae deletion strains, locus YOR070C, strain gyp1, stronger effect = lower value 0.993 | S. cerevisiae deletion strains, locus YOR080W, strain dia2, stronger effect = lower value 0.994 | S. cerevisiae deletion strains, locus YOR083W, strain WHI5 (second series), stronger effect = lower value 0.99 | S. cerevisiae deletion strains, locus YOR083W, strain WHI5, stronger effect = lower value 0.968 | S. cerevisiae deletion strains, locus YOR106W, strain vam3, stronger effect = lower value 0.967 | S. cerevisiae deletion strains, locus YOR136W, strain idh2, stronger effect = lower value 1 | S. cerevisiae deletion strains, locus YOR144C, strain elg1, stronger effect = lower value 0.998 | S. cerevisiae deletion strains, locus YOR184W, strain ser1, stronger effect = lower value 1 | S. cerevisiae deletion strains, locus YOR231W, strain MKK1, stronger effect = lower value 0.984 | S. cerevisiae deletion strains, locus YOR265W, strain rbl2, stronger effect = lower value 0.992 | S. cerevisiae deletion strains, locus YOR270C, strain vph1, stronger effect = lower value 0.97 | S. cerevisiae deletion strains, locus YOR290C, strain snf2, stronger effect = lower value 0.99 | S. cerevisiae deletion strains, locus YOR316C, strain cot1, stronger effect = lower value 1.02 | S. cerevisiae deletion strains, locus YPL051W, strain arl3, stronger effect = lower value 0.99 | S. cerevisiae deletion strains, locus YPL055C, strain LGE1, stronger effect = lower value 0.968 | S. cerevisiae deletion strains, locus YPL078C, strain atp4, stronger effect = lower value 0.979 | S. cerevisiae deletion strains, locus YPL106C, strain sse1, stronger effect = lower value 0.958 | S. cerevisiae deletion strains, locus YPL240C, strain hsp82, stronger effect = lower value 0.999 | S. cerevisiae deletion strains, locus YPL241C, strain CIN2, stronger effect = lower value 1.01 and 1 | S. cerevisiae deletion strains, locus YPL256C, strain CLN2, stronger effect = lower value 0.979 | S. cerevisiae deletion strains, locus YPR119W, strain clb2, stronger effect = lower value 1 | S. cerevisiae deletion strains, locus YPR141C, strain kar3, stronger effect = lower value 1.01 | S. cerevisiae deletion strains, locus YPR163C, strain tif3, stronger effect = lower value 1.01 | S. cerevisiae deletion strains, locus YPR167C, strain met16, stronger effect = lower value 1 | S. cerevisiae deletion strains, strain wtn01, stronger effect = lower value 1.01 | S. cerevisiae strains, strain wild type, stronger effect = lower value 1
